Source: PubChem BioAssay
In the library only some 3.7% were active in any assay of this set; here they are far more common.
ATXN2 expr inh: ATXN2 expression inhibition; HEK-293 ATXN2-luciferase reporter, luminescence, 24 h; Potency, µM (doses to about 57 µM), for the others: at the top dose activity change, negative = inhibition, actives largely listed as inhibitors; 360,000 compounds, 0.72% hits; AID 1745845; note: % is set by controls: 0 for no effect and ±100 for the full control effect; nearly all actives have a fitted effect of over 55% in size
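qHTS (up to 57 uM final) was run with 24 h compound exposure of reporter cells at 37 °C. Each well was multiplexed: SteadyGlo luminescence measured ATXN2-luciferase expression after a fluorogenic Gly-Phe-AFC viability readout (25 uM final).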
TGFb SMAD3 inh: inhibitors of TGF-b signaling; 410,000 compounds, 1.2% hits; AID 588855; Potency, µM (top dose mostly 46.1 µM), inactives show at the top dose activity, negative = inhibition, usual class: inhibitors; HepG2 CAGA-GFP TGF-b/SMAD3 reporter, GFP fluorescence, 18 h; TGF-beta stimulated, 500 pg/mL final; note: % is set by controls: 0 for no effect and ±100 for the full control effect; nearly all actives have a fitted effect of over 65% in size
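Using HEPG2 CAGA-GFP reporter cells at 1000 cells/well, we pinned test compounds, stimulated with recombinant TGF-beta (500 pg/mL final) and measured total well GFP after 18 h.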
GLP-1R inv ag: inverse agonists of human GLP-1 receptor. P43220. HEK293 GLP-1R CRE-luciferase, luminescence, 24 h; GLP-1R form is constitutively active. Potency, µM (doses to about 38.3 µM), inactives show at the highest dose activity change, negative = inhibition, actives largely listed as inhibitors. 410,000 compounds, 1.6% hits. AID 624417; note: % is set by controls: 0 for no effect and ±100 for the full control effect; nearly all actives have a fitted effect of over 55% in size
Target sequence (P43220 whole entry, looked up): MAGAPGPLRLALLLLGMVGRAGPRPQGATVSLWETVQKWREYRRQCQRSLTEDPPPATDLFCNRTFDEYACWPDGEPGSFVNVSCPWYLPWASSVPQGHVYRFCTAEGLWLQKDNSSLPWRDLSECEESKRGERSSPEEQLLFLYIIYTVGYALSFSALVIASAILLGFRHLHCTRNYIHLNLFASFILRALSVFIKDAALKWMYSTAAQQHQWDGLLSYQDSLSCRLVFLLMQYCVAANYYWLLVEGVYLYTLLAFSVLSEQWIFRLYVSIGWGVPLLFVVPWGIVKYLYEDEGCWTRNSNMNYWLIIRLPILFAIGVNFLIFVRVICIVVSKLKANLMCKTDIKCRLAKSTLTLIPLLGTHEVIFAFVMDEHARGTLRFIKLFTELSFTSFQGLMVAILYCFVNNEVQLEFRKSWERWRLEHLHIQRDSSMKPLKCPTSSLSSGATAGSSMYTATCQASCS
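Using stably transfected HEK293 (constitutively active GLP-1R, cAMP-luciferase reporter), compounds were incubated 24 hr and luciferase measured by luminescence.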
S2 tox: cell viability loss in ATXN counter-screen; S2 cells (HEK-293 line with an ATXN2-luciferase reporter) viability, CellTiter-Fluor protease fluorescence, 24 h; Potency, µM (highest dose often 56.7 µM), hits mostly cytotoxic; 400,000 compounds, 0.49% hits; note: nearly all actives have a fitted effect of over 40% in size
HepG2 viability: HepG2 cytotoxicity, counter-screen for TGF-b inhibitors; Potency, µM (highest dose often 46.1 µM), for inactives: at the top dose activity change, negative = cytotoxicity, actives largely listed as cytotoxic; AID 588856; 410,000 compounds, 0.76% hits; HepG2 CAGA-GFP viability, ATP luminescence, 18 h
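HepG2 CAGA-GFP cells (1000/well, DMEM with 1% FBS) received compound, then TGF-beta at 500 pg/mL final, and were incubated 18 hours at 37 degrees C. Viability was read by CellTiter-Glo luminescence. Media-only wells were set as complete cell-killing and DMSO as no toxicity.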
GLP-1R agonist: GLP-1 receptor (human) agonism; P43220; HEK293 GLP-1R CRE-luciferase, luminescence, 4-6 h; cells express a hypersensitive GLP-1R form; Potency, µM (doses to about 45.6 µM), inactives show top-dose activation, usual class: activators; 380,000 compounds, 0.007% hits; AID 624172; note: % of control where 0% means no effect
Numbers without * were called inactive; i = inactive; ? = inconclusive; . = no result shown; [ ] = another dose, or the depositor's remark. Calls come from the whole dose curve; as a rule, active = well fitted curve in the direction sought with a large enough effect; inconclusive = small, poorly fitted or top-dose-only effect, or another doubt; inactive = no such curve, though single readings can be large; an effect the other way counts as inactive or inconclusive. Potency is the fitted concentration of half-maximal effect.

SMILES	ATXN2 expr inh	TGFb SMAD3 inh	GLP-1R inv ag	S2 tox	HepG2 viability	GLP-1R agonist
COc1ccc(-c2cn3c(n2)sc2cc(C(=O)NCCC4=CCCCC4)ccc23)cc1	.	-5%	16%	.	-12%	.
Cc1cc(C)cc(NC(=O)C2CCCN(C(=O)c3cnn(-c4ccccc4)c3-n3cccc3)C2)c1 (stereo not given)	?	?	10µM*	.	-22%	.
Cc1cc(N/N=C/c2ccc3c(c2)OCO3)nc2ccccc12	-11%	-8%	?	i	20µM*	8%
Cc1ccc(-n2ncc3c(NCCC4=CCCCC4)ncnc32)cc1C	17%	0%	21%	i	-15%	.
NC(=S)N/N=C\c1ccccc1OCc1ccccc1	-14%	?	5.6µM*	i	-59%	-2%
C/C(=N\Nc1nc2ccccc2s1)c1ccc(Br)s1	-17%[11.3 µM]	13µM*	10µM*	.	-43%	13%
CC(=O)N1c2ccccc2CC1C(=O)N1CCN(c2cc(Cl)ccc2C)CC1 (stereo not given)	-17%	-16%	?	i	-2%	.
Cc1ccccc1NC(=O)c1ccc([N+](=O)[O-])o1	-17%	16µM*	40%	i	-34%	-1%
CCS(=O)(=O)c1nc2ccccc2n1CC(=O)Nc1ccccc1C(=O)OC	8%	-4%	-7%	i	-40%	.
CC(C)CC(N)c1csc(Nc2cc(Oc3ccccc3)ncn2)n1 (stereo not given)	25µM*	?	?	.	-58%	-5%
O=C(C[n+]1ccc2ccccc2c1)c1ccc(O)c(O)c1	.	3%	.	.	-26%	.
CCOC(=O)COc1ccc(S(=O)(=O)N2CCN(c3ccccc3F)CC2)cc1	-12%	3%	-14%	i	0%	1%
CCn1cc(C(=O)N2CCN(c3cccc(Cl)c3)CC2)c(=O)c2cc(S(=O)(=O)N3CCC(C)CC3)ccc21	?	13µM*	?	?	-32%	-5%
N#Cc1c(NCCN)nc(-c2ccco2)c2c1CCCC2	13µM*	?	-15%	i	-29%	-10%
O=C(Nc1ccc(Oc2ccnc3[nH]ccc23)c(F)c1)c1cccn(-c2ccc(F)cc2)c1=O	-19%	.	.	.	.	.
N#CC(C#N)=NNc1ccc2cn[nH]c2c1	?	?	?	16µM*	-28%	-12%
Cc1ccc(Cc2c(-c3ccc(C)cc3)nc3cc(C)ccn23)cc1	?	?	?	32µM*	-70%	-3%
Cc1cc(C)c2c(c1)-c1c(ssc1=S)C(C)(C)N2C(=O)CSc1nncn1C	?	6.3µM*	?	?	-25%	-17%
Cc1ccc(-c2nc3ccccc3[nH]2)cc1NC(=O)COc1ccccc1[N+](=O)[O-]	.	11µM*	?	.	-75%	.
Oc1ccc(C[C@@H]2CNC(=S)N2CCc2cc(C(F)(F)F)cc(C(F)(F)F)c2)cc1	5%	?	?	i	-62%	25%
Cc1ccc(Cn2c(C(C)Nc3nc(-c4ccc(F)cc4)cs3)nc3cc(Cl)c(Cl)cc32)cc1 (stereo not given)	8%	?	11µM*	i	-19%	-6%
COc1ccccc1CNS(=O)(=O)c1ccc(-c2cnc(C3CC3)o2)cc1	-30%	11µM*	?	?	29%	10%
O=C(N/N=C/c1ccc(O)c(O)c1)NC12CC3CC(CC(C3)C1)C2	-15%	-7%	57%	i	-34%	13%
CN1CCCCc2c1nc1ccccc1c2N (tested in a mixture with another compound)	-9%	-7%	0%	i	0%	-5%
